SMILES strings stand for the structures. Among all 65,000 compounds or so, about 2,100 (3.2%) showed an effect of 50% or more. The median lay at about -52%. For the sample, strong results were picked, then their nearest neighbours and some compounds at random.

Our source for the INHIBITION values is ChEMBL document CHEMBL4513216, “Probing the Open Global Health Chemical Diversity Library for Multistage-Active Starting Points for Next-Generation Antimalarials” (ACS Infect Dis, 2020).

The subject of this experiment is Plasmodium falciparum. Put plainly: Screen against P. falciparum Asexual Blood Stage (ABS), at 5uM. To be noted: tested at 5 uM. The experiment is classed as functional, Dd2.
Take `CCc1nc(C)sc1CNC1CCN(Cc2ccccc2)C1` (stereo not drawn): the INHIBITION is -2.57%.
Next, `CCn1nc(C)c(CNC(=O)c2nnc3ccc(Cl)cc3n2)c1C`: -2.95%; `CCc1noc(CN(CC)Cc2cc3ccc(F)cc3[nH]c2=O)n1`: -9.14%; `COc1cccc(CCC(=O)N2CCCCC2Cn2cccn2)c1` (stereo not drawn): -136%.
`O=C(c1cccc(Cl)c1)N1CCCn2c(CN3CCCCC3)nnc2C1`: the INHIBITION is on record as 10.2%.
Regarding `Cn1cc(C2CCCN2CCCn2c(=O)oc3ccccc32)cn1` (stereo not drawn), the INHIBITION came to 8.65%.
Next, `CCC(C)(COc1ncccc1Cl)NCC(=O)NC1CCCCC1` (stereo not drawn): -85.6%.
Next, `Cc1nc(CN2CC[C@@H](OCC3CC3)[C@@H]2Cc2cccnc2)cs1`: 6.96%; `Cc1ccccc1C(=O)N1C[C@@H]2CCN(c3cccnc3)C[C@@H]2C1`: -45.5%; `COc1ccc(C2=CCN(C(=O)CN(CC(N)=O)C(C)C)CC2)cc1`: -68.8%.
Consider `O=C1CC[C@H]2[C@H](CCN2C(=O)C2CCOC2)N1Cc1ccncc1` (stereo partly drawn), for which the INHIBITION is -87.6%.
Next, `Cc1nc(CN2CCN(c3nc4c(s3)c(C)nn4C)CC2)cs1`: -145%; `Cc1csc(N2CCN(C3CCc4ccccc4C3)CC2)n1` (stereo not drawn): -22.1%.
Next, `CN(C)CCNC(=O)c1sccc1N(C)S(=O)(=O)c1ccc(Cl)cc1`: 64.2%; `CC(C)c1nnc2n1CCN(C(=O)Cc1csc(C(C)(C)C)n1)C2`: 20.2%.
The figure for `Cc1nnc(NCc2ccccc2F)c(C#N)c1C` is 64.4%.
For the molecule `CCOCC(O)CN1CCN(C(=O)c2ccc(C)nc2)CC1` (stereo not drawn), the INHIBITION worked out at 60.7%.
The figure for `CC(c1nc(C2CC2)no1)N1CCN(Cc2noc(C3CC3)n2)CC1` (stereo not drawn) is -55.4%.
With `Cc1noc(C)c1C(=O)N1CCC(Nc2cccnn2)CC1`, the INHIBITION was -19.3%.
Next, `COc1cc(CNCCc2cnn(C)c2)cc2c1OCCO2`: -7.17%; `COc1ccccc1CN1C[C@@H]2COC[C@]2(COCc2ccncc2)C1`: 55.3%.
The figure for `Cc1ccc(NC2(C(=O)N3CCn4cncc4C3)CCCCC2)cc1C` is 64.5%.
On to `Cc1c(C)n(Cc2ccncc2)c2nc3c(c(N)c12)CCCCCC3`, for which the INHIBITION is on record as 28.3%.
Next, `N#Cc1ccc(C(=O)N2CCn3cc(CN4CCCCC4)nc3C2)cc1`: -96.9%; `Cc1cccc(Nc2cc(C3CCCN(CC(N)=O)C3)ccn2)n1` (stereo not drawn): -10.4%.
Next, `Cn1ncc2c(NC3CCCN(C(=O)C4CC4)C3)nc(C(C)(C)C)nc21` (stereo not drawn): -74%; `N#Cc1cc(F)ccc1CN1CCCC1Cn1cccn1` (stereo not drawn): -48.4%; `CN1CCC(N(Cc2ccco2)S(=O)(=O)c2ccc(Cl)cc2)CC1`: 56.8%.
The figure for `CC(=O)N1[C@H](CN(C)C)C[C@@H]2CN(C(=O)c3ccno3)CC[C@@H]21` is 22.2%; for `Cc1cccc(CO[C@@H]2CO[C@@]3(CCN(S(=O)(=O)N(C)C)C3)C2)n1` it is -44.7%; for `Cn1cnnc1CNC(=O)C1CCCN(Cc2cccc(F)c2)C1` (stereo not drawn) it is -141%.
Consider `CCOc1ccc(CN(CCC#N)CCN2CCOCC2)cc1OC`, for which the INHIBITION came to -99%.
The figure for `COCCO[C@H]1CCN(Cc2ccsc2)[C@H]1Cc1cccnc1` is 14.6%; for `O=C(Cc1ccccc1Cl)NCCN1CCC(c2cccs2)CC1` it is 63.6%; for `O=c1cc(N2CCCC2)cnn1CC(F)F` it is -88.9%.
The figure for `Cc1nc(CN2CCc3ncnc(-c4cccnc4)c3CC2)cs1` is -30.7%; for `COc1ccc(CN2CCC(O)(CN3CCCCC3)C2)c(C)c1` (stereo not drawn) it is 67.6%; for `Cc1cccc(CN2C(=O)CCC23CCN(Cc2ccoc2)CC3)n1` it is -81%.
The figure for `COCC1Cn2nnc(-c3cnn(C)c3)c2CN1Cc1cccs1` (stereo not drawn) is 59.2%; for `CCC(=O)N(C)C1CCN(Cc2ncc(C)c(OC)c2C)CC1` it is -102%; for `Cc1cnn(CC2CCCN2Cc2nccn2CC(F)(F)F)c1` (stereo not drawn) it is -0.234%.
As to `Cc1noc(C)c1CN1CCN(c2ccnc(-c3ccccc3)n2)CC1`, the INHIBITION is on record as -33.7%.
Next, `CN1CCN(Cc2ccccc2CNC(=O)c2cc(Cl)ccc2F)CC1`: 66.5%; `Cn1cccc1C(=O)N1CCO[C@H]2[C@H](OCc3cccnc3)CC[C@@H]21`: -57.2%.
Next, `CCc1nc(C2CCCN(C(=O)c3ccccc3F)C2)no1` (stereo not drawn): -49.5%; `CNc1nc(C2CCN(C(=O)CC3CCCC3)C2)nc2c1CN(C)CC2` (stereo not drawn): -4.57%; `Cc1cnn(CCNCCCOc2ccccc2)c1`: -13.6%.
Next, `Cc1cc2nc(C(C)C)cc(NC(C)c3nncn3C3CCCC3)n2n1` (stereo not drawn): -49.8%.
As for `CO[C@H]1CN(C(C)C)C[C@@H]1NC(=O)c1cc(-c2ccccc2F)n[nH]1`, the INHIBITION is given as -41.9%.
Next, `CN(C)CC(=O)N1CCCCC1c1nc(N)ncc1-c1ccccc1` (stereo not drawn): 50.9%; `Cc1csc(N2CCN(C(=O)NCCNc3ncccn3)CC2)n1`: -162%.
The figure for `CC(C(=O)NCc1ccco1)N1CCN(Cc2nccn2C)CC1` (stereo not drawn) is -35.6%; for `O=C1CCC2(CCN(Cc3ccc(F)cc3Cl)CC2)CN1CCO` it is -54%.
Next, `Cc1nc(Nc2cnccn2)cc(C2CN(C(C)C)C2)n1`: -131%; `Cc1ccc(NC(=O)Cn2ncc(SCC(N)=O)c(Cl)c2=O)c(F)c1`: -57.4%; `CC(=O)c1cccc(NCC(=O)NC(N)=O)c1`: -105%.
`O=C(c1ccc2[nH]ccc2c1)N1CCCSCC1CN1CCCC1` (stereo not drawn): the INHIBITION was 21.3%.
The figure for `c1cc(-c2c[nH]nc2C2CCCCC2)nc(N2CCCCCC2)n1` is 1.32%; for `Cc1c(-c2cc(C(F)(F)F)nc(N3CCC(N)CC3)n2)cnn1C` it is 22.7%; for `c1cnc(N2CCOC3(CCN(CC4CCCCC4)CC3)C2)nc1` it is 57.2%.
The figure for `CCn1cnnc1CNC(=O)N1CCN(c2ccccc2OC)CC1` is -69.5%; for `Cc1cc(C(=O)N(C)Cc2cnn(C)c2C)n(C)n1` it is -72.2%; for `CC(=O)N1CCC(c2n[nH]cc2-c2ccnc(N)c2)C1` (stereo not drawn) it is -13.8%.
Next, `CN(CCc1ccccn1)Cc1nccn1Cc1ccccc1`: 57.9%.
As to `CN1CCN(c2ccccc2CNC(=O)CSC(F)(F)F)CC1`, the INHIBITION amounted to 67.3%.
The figure for `Cn1cc([C@@H]2CN(S(C)(=O)=O)C[C@H]2N)c2ccncc21` is 16.8%; for `Cc1csc(CCCNC(C)CC(=O)Nc2cccc(C)c2C)n1` (stereo not drawn) it is 50.9%.
The figure for `O=S(=O)(NCC1CCOC1)N1CCc2ccccc2C1` (stereo not drawn) is -80.7%; for `Cc1cnn(CCNCC(O)COc2ccc(C#N)cc2)c1` (stereo not drawn) it is -106%; for `CCOCc1nc(-c2ccc(F)cc2Cl)n(C)n1` it is -121%.
Next, `CCN1CCCC(O)(CN(C)Cc2ccccc2F)C1` (stereo not drawn): 57.5%.
For the molecule `CC(C)n1ccnc1CN1CCCN(C(=O)c2cc(Cl)c[nH]2)CC1`, the INHIBITION is on record as 39%.
Next, `COCc1cn([C@@H]2c3ccccc3C3(CCNCC3)[C@H]2O)nn1`: -24.9%.
Next, `O=C(O)c1nnn(-c2cccc(C(F)(F)F)c2)c1-c1ccncc1`: -16.4%.
`c1ccc(CN2CCc3c(COCc4ccncc4)cncc3C2)nc1`: the INHIBITION was -14.6%.
Next, `O=C1N(Cc2ccc(F)c(F)c2)CCCC12CCN(C1CCCCC1)C2` (stereo not drawn): 60.9%; `O=C(c1ccncc1)N1CC2(CCNCC2)c2cc(Cl)ccc21`: 60%; `CCCc1noc(CN2CCN(CCO)CC2)n1`: 50.5%.
